KDM5B inh = blocks human KDM5B histone demethylase activity; Potency, µM (doses to about 57.7 µM), usual class: inhibitors; KDM5B demethylase, FDH-coupled NADH fluorescence (FDH is formaldehyde dehydrogenase); 220,000 compounds, 2.6% hits; also: potency is read from the fitted curve at half-maximal effect; 0% is about no effect; nearly all actives have a fitted effect of over 70% in size
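qHTS format, multiple compound concentrations. Buffer 50 mM HEPES pH 7.5/0.01% Tween-20; 200 nM KDM5BΔAP final; 10 min compound preincubation; substrate-mix levels 12.5 µM peptide, 25 µM α-KG, 0.25 mM NAD⁺; 30 min RT; ΔRFU.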
IP6K1 inh = blocks human inositol hexakisphosphate kinase 1; 140,000 compounds, 0.81% hits; Q92551; AID 1645851; activity change, % (series mostly up to about 58 µM); IP6K1 kinase, ADP-Glo luminescence, 2 h; stronger effect = lower value; in the data active = activity change below about -25%; also: % is scaled to controls: 0 for no effect and ±100 for the full control effect
Target sequence (Q92551 whole entry, looked up): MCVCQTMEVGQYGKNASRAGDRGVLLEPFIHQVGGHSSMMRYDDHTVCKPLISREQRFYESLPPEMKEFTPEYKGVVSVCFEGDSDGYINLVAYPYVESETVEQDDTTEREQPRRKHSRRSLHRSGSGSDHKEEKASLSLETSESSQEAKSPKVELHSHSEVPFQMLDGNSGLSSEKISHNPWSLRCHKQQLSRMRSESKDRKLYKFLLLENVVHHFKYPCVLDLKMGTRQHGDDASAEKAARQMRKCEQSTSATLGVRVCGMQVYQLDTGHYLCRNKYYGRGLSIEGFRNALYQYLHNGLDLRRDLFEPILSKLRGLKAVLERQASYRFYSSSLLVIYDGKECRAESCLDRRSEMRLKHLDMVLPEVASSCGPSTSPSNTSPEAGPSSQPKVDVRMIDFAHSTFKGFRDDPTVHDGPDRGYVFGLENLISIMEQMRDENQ
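ADP-Glo luminescence measures ADP made by human IP6K1 during a 2 h RT reaction with ATP/IP6 (mix at 1.3 mM/130 uM); top library doses 57.5 and 19.1 uM final.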
IP6K1 inh cnf = confirmation of human IP6K1 inhibitors; shares compounds with IP6K1 inh; recombinant IP6K1 kinase, ADP-Glo luminescence, 2 h; Potency, µM (highest dose often 49 µM), for the others: at the highest dose activity change, negative = inhibition, hits mostly inhibitors; 1,200 compounds, 13% hits; AID 1645852; also: potency is read from the fitted curve at half-maximal effect; % is scaled to controls: 0 for no effect and ±100 for the full control effect; nearly all actives have a fitted effect of over 65% in size
The depositor's hits bear a star; i = inactive; ? = inconclusive; / = no result given; [ ] = dose if it differs, or a comment. A selection: hits, their analogues and other compounds. The true share with any hit is near 2.7%. Unless noted, calls follow the shape of the dose curve; as a rule, active = well fitted inhibition curve with a large enough effect; inconclusive = small, poorly fitted or top-dose-only effect; inactive = no such curve, though single readings can be large or run the other way.

SMILES	KDM5B inh	IP6K1 inh	IP6K1 inh cnf
CCOC(=O)c1[nH]c(C=O)c(C(C)=O)c1C	i	/	/
CCC(=O)N1CCCN(Cc2ccc3c(c2)OCO3)c2ccccc21	?	-0.1	/
CCOCCOC(=O)COc1ccc2c(=O)c(-c3ccc(OC)c(OC)c3)c(C(F)(F)F)oc2c1	i	/	/
COc1ccc(CCC(=O)NCc2ccc3c(c2)CCN3C(=O)c2ccc(Cl)cc2)cc1	i	-27.6*	8.8%
CC(=O)c1cccc(NC(=O)c2oc3c(c2C)-c2nn(Cc4ccc(Cl)cc4)cc2CC3)c1	i	-11.6	/
CC(=O)Nc1ccc(NC(=O)c2cc3n(n2)CC(c2ccc(Br)cc2)OC3)cc1 (stereo not given)	?	-7.0	/
COc1ccc(C(=O)NC2CCCc3c2[nH]c2ccccc32)cc1OC (stereo not given)	?	7.1	/
C[C@@H]1CN(C(=O)c2ccc3c(c2)N(C)C(=O)CO3)C[C@@]1(O)C1CCC1	i	1.9	/
C[C@@]1(O)CCN(Cc2ccc(C#N)cc2)C[C@H]1N1CCCC1	?	0.2	/
Cc1ccc(-n2ncc(C(=O)N3CCN(c4ccc(Cl)cc4)CC3)c2C2CCN(C(=O)OC(C)(C)C)CC2)c(C)c1	i	-35.2*	9.8%
CC(C)c1cc(NCCC(=O)NC2CCCCC2)n2nccc2n1	?	2.6	/
Cc1ccccc1NC(=O)CCn1nc(-c2ccccc2)c2ccccc2c1=O	i	-25.5*	-9.5%
CNC(=O)c1cc(C2CC2)nc2c1c(C1CCN([S+](C)(=O)[O-])C1)nn2C (stereo not given)	/	1.6	/
O=C(COC(=O)C12CC3CC(CC(C3)C1)C2)Nc1ccc2c(c1)OCO2	i	/	/
CCCc1nc(C(=O)N2C[C@H](c3cccc(OC)c3)[C@@H](N)C2)cs1	?	-26.5*	-3.1%
NC(=O)c1cccc(-c2cc3c(cn2)CN(Cc2ccncc2)CCN3)c1	?	12.1	/
Fc1ccc(CCNC(=S)NC2CCCCC2)cc1	i	/	/
Cc1ccc(NC(=O)c2cc(S(=O)(=O)NC3CCCCCC3)ccc2F)cc1F	i	-26.5*	-5.9%
COC(=O)C(C)N1C(=O)S/C(=C/c2cn(CC(N)=O)c3ccccc23)C1=O (stereo not given)	i	/	/
CCn1c(CO)nnc1C1CC(NC(=O)c2ccccc2-n2cccn2)C1 (stereo not given)	i	32.2	/
c1ccc(COc2ccccc2CN2CCC3(CCNCC3)C2)cc1	?	-1.0	/
O=C(O)c1ccc2nc(CCl)[nH]c2c1	i	/	/
CSCc1ccc(C(=O)Nc2cccc(F)c2)o1	i	/	/
CCOC(=O)N1CCN(Cc2nc3cc(NC(=O)C(C)C)ccc3n2C(C)C)CC1	i	-35.9*	6.1%
O=C(Nc1nnc(N2CCCCCC2)s1)Nc1cc(F)ccc1F	i	-29.3*	-10.0%
SMILES	KDM5B inh	IP6K1 inh	IP6K1 inh cnf
Cc1cc(C)c(CNC(=O)c2nc(-c3cccnc3)cc3c2ccn3C(C)C)c(=O)[nH]1	i	9.9	/
COc1ccccc1CNC(=O)C1CCN(c2nccc(Nc3ccc(C)cc3)n2)CC1	/	-9.6	/
O=C(Cc1ccc(N(Cc2cccc(F)c2)C(=O)c2ccco2)cc1)Nc1ccccc1	?	-11.1	/
CCC(=O)c1c(O)cc(O)cc1O	/	-29.5*	?
COc1ccc(C(=O)Nc2ccc(NC(=O)c3cccs3)cc2)cc1OC	?	-55.8*	-0.5%
N#Cc1c(O)c2c(-c3ccc(-c4ccccc4O)cc3)csc2[nH]c1=O	/	-46.1*	?
CN1CCN(CCCNC(=O)c2ccc(N3CC4CC(C3)[C@H]3CCCC(=O)N3C4)nc2)CC1 (stereo not given in full)	i	25.7	/
CCc1ccccc1NC(=O)c1ccc2nc(C(C)C)oc2c1	i	-36.1*	-3.4%
CC(Sc1nnc(Nc2ccccc2)s1)C(=O)N(C)c1ccccc1 (stereo not given)	i	/	/
CCc1ccc(NC(=O)CN(c2ccc(OC)cc2)S(=O)(=O)c2c(C)[nH]c(=O)[nH]c2=O)cc1	i[11.5 µM]	-30.7*	-3.0%
CN1C(C)(C)CCCC1(C)C	/	-34.8*	-2.3%
O=C(c1ccc2c(c1)OCO2)N1CCC2(CC1)C(=O)Nc1ccccc12	i	-33.0*	?
COc1cccc(NC(=O)Cn2cnc3onc(-c4ccccc4F)c3c2=O)c1	i	/	/
FC(F)(F)c1cc(-c2ccccc2)nc(SCc2ccccn2)n1	i	/	/
O=C1c2cccn2CC(CNS(=O)(=O)c2ccc(F)cc2)N1Cc1ccccc1 (stereo not given)	i	1.5	/
Cc1nc(Nc2ccc(NC(=O)c3cccs3)cc2)cc(N2CCOCC2)n1	i	/	/
COc1ccc(C(=O)N2CCC(N3C(=O)[C@H]4CN(Cc5ccccc5)C[C@H]4C3=O)CC2)cc1	/	16.3	/
O=c1oc2ccccc2c(NCc2ccccc2)c1NS(=O)(=O)c1ccc(F)cc1F	i	/	/
COc1ccc(NC(=O)c2cc(-c3ccc[nH]3)n[nH]2)cc1F	i	13.2	?
CCOc1ccc(NS(=O)(=O)c2ccc3nc(-c4ccccc4)[nH]c3c2)cc1	i	-21.8	/
COCCN1Cc2ccc(NCc3ccccc3)nc2C(C)(C(=O)Nc2ccccc2)C1 (stereo not given)	?	5.5	/
CCOc1ccc(-c2cnc(NCc3ccc(OC)cc3OC)n2C)cc1	?	-25.4*	-12.0%
Cc1nn2c(c1-c1ccccc1C(N)=O)N(C(=O)c1ccccc1)CCC2	i	10.6	/
COCC1CCN(c2ccc(-c3nc(CCCc4ccccc4)no3)cn2)C1 (stereo not given)	35.5µM*	-32.6*	-12.4%
Cc1nc(CN2C[C@H](C(=O)NCCOc3ccccc3)C[C@@H]2c2ccc(F)cc2)cs1	?	-2.7	/
SMILES	KDM5B inh	IP6K1 inh	IP6K1 inh cnf
O=S(=O)(C/C=C/c1ccccc1)Cc1cccc(F)c1	i	/	/
Cc1ccc(NC(=O)c2nc3ccccc3nc2N2CCN(C)CC2)cc1C	i	/	/
CSc1ccccc1NC(=O)c1ccc(CSc2ccccc2)cc1	i	/	/
CN(C)C(=O)N1C2CCC1CN(c1ccc(C(F)(F)F)cc1)C2	i	-26.5*	?
Cc1ccc(-c2cc3nccc(-c4cc([N+](=O)[O-])ccc4O)n3n2)cc1	?	-25.5*	?
CN1CCN(Cc2ccc(-c3cnc4[nH]cc(-c5ccc6[nH]ccc6c5)c4c3)cc2)CC1	/	-46.6*	9.2µM*
C[S+](=O)([O-])NCc1nnc2n1C(C(=O)NCc1ccccc1F)CC2 (stereo not given)	/	-28.2*	-1.7%
COc1ccc(NS(=O)(=O)c2ccc3nc(-c4ccccc4)[nH]c3c2)cc1	i	-31.3*	-17.4%
COc1ccc2c(CCNC(=O)CNc3nc(Cl)nc4nc[nH]c34)c[nH]c2c1	i	/	/
COc1ccc(CC(=O)N2C[C@@H](CO)[C@@H]3Oc4ccc(Cl)cc4[C@@H]32)cc1	/	-2.6	/
COc1cccc(-c2cc3c(ccn3C(C)C)c(C(=O)NCc3c(C)cc(C)[nH]c3=O)n2)c1	i	-0.4	/
COc1ccc(NC(=O)O[C@@H]2CO[C@H]3[C@@H]2OC[C@@H]3Nc2nccc(-c3cccc(F)c3)n2)cc1	?	3.6	/
CNC(=O)c1ccc2c(c1)OCC(=O)N2	i	/	/
Cc1ccc(O)c(N=Nc2ccccc2)n1	/	/	7.31µM*
Cc1nn(-c2ccccc2)c2c1C(C(C)C)N(C1CCN(C(=O)c3cccc(Cl)c3)CC1)C2=O (stereo not given)	/	1.9	/
